In PubChem BioAssay (NCI):
This is part of a sample that, as a whole, favours compounds with a hit. Of some 83,000 tested, about 20% had one in any assay.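 Each cell line was grown in a 96-well plate and treated with one concentration of compound for 48 hours. Values below 10 were considered active.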 Unmarked numbers belong to inactive results. Activity calls are given as the source filed them.

Tests used:
Assay in all cases: NCI-60 one-dose screen, 48 h (100 = growth as untreated, 0 = no growth, -100 = all killed)
Settings in all cases: 10 µM unless noted
[1] = system: HCT-15 colon
[2] = system: HT29 colon
[3] = system: SNB-75 CNS
[4] = system: SNB-19 CNS
[5] = system: U251 CNS
[6] = system: SK-MEL-5 melanoma
[7] = system: UACC-62 melanoma
[8] = system: LOX IMVI melanoma
[9] = system: EKVX NSCLC
[10] = system: SN12C renal
[11] = system: UO-31 renal
[12] = system: TK-10 renal
[13] = system: ACHN renal
[14] = system: CAKI-1 renal
[15] = system: A498 renal
[16] = system: CCRF-CEM leukemia
[17] = system: MOLT-4 leukemia
[18] = system: SK-MEL-28 melanoma
[19] = system: SK-MEL-2 melanoma

Compound | growth [1] | growth [2] | growth [3] | growth [4] | growth [5] | growth [6] | growth [7] | growth [8] | growth [9] | growth [10] | growth [11] | growth [12] | growth [13] | growth [14] | growth [15] | growth [16] | growth [17] | growth [18] | growth [19]
Cc1ccc(-c2cc3nc(C(Cl)Cl)nc(C)n3n2)cc1 | 109% | 104% | 129% | 104% | 108% | 98.2% | 99.6% | 96.8% | 92.3% | 113% | 80.9% | 166% | 87.4% | 96.4% | 132% | 98.4% | 103% | – | –
CCO/C=N/C1=C(C#N)C(c2ccc(Cl)cc2)c2sc3c(C)cccc3c2O1 (configuration not stated) | 12.5% | 4.77% (active) | -5.08% (active) | 18.4% | 20.7% | 30.7% | 9.19% (active) | 22.1% | 45.9% | 26.2% | 30.3% | 62.2% | 31.8% | 39.5% | -5.08% (active) | 16.2% | 18.8% | 60.5% | 42.6%
COc1ccc(CCOc2cc3c(cc2OC)CCN(C(=O)NCc2cocn2)C3c2ccc(C)cc2C)cc1 (configuration not stated) | 5.53% (active) | -2.64% (active) | 39.2% | 22% | 5.74% (active) | -43.2% (active) | 24% | 1.85% (active) | – | 19.7% | 24.7% | 49.8% | 18.5% | 13.2% | -2.94% (active) | 26.4% | 21.8% | 38.7% | -7.32% (active)
Cc1occc1-c1nc2s/c(=C/c3ccc(-c4cc(C(F)(F)F)ccc4Cl)o3)c(=O)n2n1 | 104% | 106% | 97.5% | 98.5% | 105% | 99.7% | 93.8% | 101% | 100% | 98.4% | 87.4% | 114% | 102% | 89.2% | 105% | 117% | 113% | 112% | –
NS(=O)(=O)c1ccc(-n2cc(CN3CCNCC3)nn2)cc1 | 104% | 109% | 92.1% | 102% | 105% | 100% | 99% | 107% | 104% | 110% | 92.9% | 100% | 109% | 95.9% | 107% | 109% | 103% | 111% | 110%
CC(C)(C)n1cc(-c2ccnc(NCCCNS(=O)(=O)c3cccc(F)c3)n2)c(-c2ccc(Cl)c(O)c2)n1 | 89.6% | 94.8% | 110% | 103% | 106% | 95.5% | 89.5% | 96.4% | 80.5% | 90.9% | 101% | 152% | 97% | 95.8% | 91.4% | 71.4% | 77.4% | 95.4% | –
Cn1cc(-c2nc(N)nnc2-c2c[nH]c3ccc(Br)cc23)c2cc(Br)ccc21 | 29.8% | 14.1% | 55.8% | 43.1% | 27.9% | 42.9% | 27.4% | 44% | 65.1% | 44.7% | 54.1% | 98% | 52% | 40.3% | 18.3% | 11.8% | 17.7% | 60.1% | 26.8%
Cc1ccc2c(c1)Oc1nc(N)c(C#N)c(N)c1C2Sc1ccc(F)cc1 (configuration not stated) | -77.9% (active) | -38.6% (active) | -14.1% (active) | -98.2% (active) | -95.9% (active) | -95.4% (active) | -93.5% (active) | -93.1% (active) | -98.9% (active) | -98.4% (active) | -98.2% (active) | -98.8% (active) | -100% (active) | -99.8% (active) | -99.3% (active) | -21.1% (active) | -16.6% (active) | -98.9% (active) | -75.2% (active)
